# Compound activity deposited in PubChem BioAssay by Sanford-Burnham Center for Chemical Genomics.
# CYP2C9 inh: human CYP2C9 inhibition; CYP2C9 Supersomes, luciferin-H conversion, luminescence; inhibition, % at 5 µM; actives 20% (n = 96,000); AID 777;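 active = blocking of liver enzyme CYP2C9 beyond about 50% at 5 µM, limit read from the data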
# CYP2C19 act: increases human CYP2C19 enzyme activity | P33261 | recombinant CYP2C19, luciferin-H EGE luminescence; stronger effect = higher value; 0 = fully inhibited enzyme, 1 = untreated enzyme | activation factor at 5 µM | 96,000 tested, under 10 active | AID 1025;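 active = activation factor of at least 2 at 5 µM in the primary screen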
# PLAP activator: activates human placental alkaline phosphatase; P05187; purified PLAP enzyme, luminescent substrate read-out; stronger effect = higher value; activation fold at 20 µM; actives 1.2% (n = 96,000); AID 696; in the data active = activation fold above about 2
# CYP2C9 activ: increases human cytochrome P450 2C9 activity; activation factor at 5 µM; recombinant CYP2C9, luciferin-H conversion, luminescence; stronger effect = higher value; factor 1 = untreated enzyme, 0 = blocked; actives 1.4% (n = 96,000);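 active = activation factor of 2 or more for CYP2C9 at a 5 µM dose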
# CYP2C19 inhib: human CYP2C19 inhibition. P33261. CYP2C19 Supersomes, luciferin-H EGE luminescence, 30 min. inhibition, % at 5 µM. actives 21% (n = 96,000);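 active = CYP2C19 inhibition above a set limit at 5 µM in the primary screen, cut at about 50% in these data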
# Numbers stand for hits; i = inactive; nt = no result given. An excerpt weighted towards active compounds, which were near 31% of everything screened.
SMILES,CYP2C9 inh,CYP2C19 act,PLAP activator,CYP2C9 activ,CYP2C19 inhib
N#Cc1nc(-c2ccc(OCc3ccccc3)cc2)oc1NCc1ccco1,i,i,i,i,i
Cc1nn(C(C)C(=O)NNC(=S)Nc2ccc(F)cc2)c(C)c1[N+](=O)[O-] (stereo unspecified),55,i,nt,i,i
O=S(=O)(NCCOCC(F)(F)F)c1ccc2oc3ccccc3c2c1,nt,nt,i,nt,nt
CC1CC(C)CN(CC(=O)N2CCCc3c2c(=O)oc2ccc(OCc4ccccc4)cc32)C1 (stereo unspecified),85,i,i,i,75
CCSc1nnc(NC(=O)C(Cc2ccccc2)n2cccc2)s1 (stereo unspecified),i,i,i,i,i
Cc1occc1-c1nnc(SCC(=O)NCCc2ccccc2)n1Cc1ccccc1,54.6,i,i,i,i
